High-throughput results (PubChem BioAssay)
esBAF inh: SWI/SNF esBAF complex inhibition; 2% of 350,000 active; reporter increase, % at 12.5 µM; mouse ES cells, Bmi1-luciferase knock-in reporter, 24 h; 100% = twice the neutral-well signal; in the data active = activation above about 40%; inconclusive = no clear call, values can overlap the other calls;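 also: a rise in the Bmi1 reporter signal indicates esBAF inhibition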
ssDAF12 agonist: activators of S. stercoralis DAF-12 nuclear receptor; HEK293 ssDAF-12/GRIP1 lit1-tk-luc reporter, luminescence; % of 3 µM dafachronic acid response; activation, % at 6.8 µM; 1% of 370,000 active;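 active = activation above the mean over all tested compounds plus 3 SD, cut at about 0.9% in these data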
Wnt act: activators of Wnt/beta-catenin signaling; Wnt/beta-catenin reporter cell assay, activator, plate reader; activation, % at 9.35 µM; 1.2% of 300,000 active; in the data active = activation above about 30%, passing the limit was not always enough; inconclusive = no clear call, values can overlap the other calls
hcDAF-12 act: H. contortus DAF-12 activation, primary screen; HEK293 hcDAF-12 lit1-tk-luc reporter, luminescence; 0% DMSO, 100% Δ7-dafachronic acid; activation, % at 6.8 µM; 1.4% of 370,000 active; AID 652067;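 active = activation above the mean of all tested compounds plus 3 SD, cut at about 5.5% in these data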
hgDAF12 agonist: agonists of H. glycines DAF-12 nuclear receptor. activation, % at 6.8 µM. 1.8% of 370,000 active. HEK293 GAL4-hgDAF12 UAS-luciferase reporter, agonist luminescence; normalized to butyrate control;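 active = activation above a cutoff set at the mean of all screened compounds plus 3 SD, cut at about 10% in these data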
DAX1 StAR inh: inhibitors of DAX1 repression of SF-1 activated StAR promoter | HEK293T StAR-luciferase reporter, SF-1/DAX-1 repression relief | 1.1% of 370,000 active | inhibition, % at 6.8 µM | AID 652010;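 active = inhibition above the mean over all tested compounds plus 3 SD, cut at about 3.6% in these data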;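 also: higher inhibition means more luminescence from relief of DAX-1 repression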
esBAF Ring1 qPCR: de-represses Ring1 in mouse ESCs, confirming esBAF inhibition; shares compounds with esBAF inh; mouse ESC E14, Ring1 mRNA RT-qPCR fold change; fold change at 33 µM; 550 tested, under 10 active; AID 743176;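 active = Ring1 gene expression raised more than 2-fold over untreated cells in both replicates at either tested dose; inconclusive = only one replicate above 2-fold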;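 also: Ring1 transcript normalised to actin housekeeping signal by TaqMan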
esBAF Fgf4 qPCR: esBAF inhibition confirmed by Fgf4 repression; shares compounds with esBAF inh; mouse ESC E14, Fgf4 mRNA qPCR fold change; active compounds read low; Fgf4 expression fold change at 33 µM; 4% of 550 active; AID 743177;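 active = Fgf4 expression under 0.8 fold of control in both repeat measurements at one or both tested doses; inconclusive = under 0.8 fold in just a single repeat measurement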;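 also: Fgf4 transcript normalised to actin in duplex TaqMan qPCR; cells exposed to compound for 24 h before lysis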
esBAF Bmi1 qPCR: confirmation of esBAF inhibitors: Bmi1 de-repression in mouse ESCs | fold change at 33 µM | 550 tested, under 10 active | shares compounds with esBAF inh | mouse ESE14 ES cells, Bmi1 mRNA qPCR fold; active compounds read high;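 active = Bmi1 expression fold change above 6 at either tested concentration, seen in replicate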;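 also: higher fold means more Bmi1 de-repression and stronger esBAF inhibition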
A549 cytotox: cytotoxicity in A549 cells. shares compounds with esBAF inh. 550 tested, under 10 active. plate reader. cell viability change % (negative = cytotoxic), % at 25 µM, hits read low; call rule not given here
HepG2 cytotox SP: HepG2 cell cytotoxicity at single point | shares compounds with esBAF inh | plate reader; active compounds read low | activity change, negative = inhibition, % at 25 µM | 4% of 550 active | AID 743189; in the data active = activity change below about -50%
HEK293 cytotox SP: cytotoxicity in HEK293 cells; shares compounds with esBAF inh; plate reader; activity change, negative = inhibition, % at 25 µM, hits read low; 3% of 550 active; AID 743190; in the data active = activity change below about -38%, passing the limit was not always enough
DAX1 inh confirm: confirmation of human DAX1 (NR0B1) inhibitors | inhibition, % at 6.8 µM | shares compounds with DAX1 StAR inh | HEK293T StAR-promoter luciferase reporter, SF-1/DAX-1 repression | AID 652134 | 87% of 2,400 active;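 active = inhibition above the average of every tested compound plus 3 SD, cut at about 3.8% in these data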;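 also: active compounds raise luminescence by relieving repression of the StAR reporter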
Target sequence (P51843 whole entry, looked up): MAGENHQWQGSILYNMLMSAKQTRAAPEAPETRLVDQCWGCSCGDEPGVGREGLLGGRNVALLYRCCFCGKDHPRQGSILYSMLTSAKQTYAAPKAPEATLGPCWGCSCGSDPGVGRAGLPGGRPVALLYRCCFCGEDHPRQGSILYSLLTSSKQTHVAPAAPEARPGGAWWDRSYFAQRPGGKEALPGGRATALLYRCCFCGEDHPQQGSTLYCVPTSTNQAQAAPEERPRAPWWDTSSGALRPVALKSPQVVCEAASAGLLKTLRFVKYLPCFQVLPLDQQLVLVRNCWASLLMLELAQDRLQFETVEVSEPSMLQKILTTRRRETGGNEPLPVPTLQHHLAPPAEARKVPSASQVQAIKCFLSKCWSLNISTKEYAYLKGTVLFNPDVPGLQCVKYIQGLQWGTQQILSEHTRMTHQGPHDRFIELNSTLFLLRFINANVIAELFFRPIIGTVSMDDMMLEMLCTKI
SF1 mutant ctr: counter-screen for DAX1 inhibitors: nonselective inhibitors with SF-1 AF2 mutant; shares compounds with DAX1 StAR inh; HEK293 StAR-luciferase, luminescence; inhibition, % at 6.8 µM; 78% of 2,400 active;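 active = inhibition above the mean of all tested compounds plus 3 SD, cut at about 3% in these data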
Of the large screens only hits and unclear results are named; the others gave an inactive call (follow-up assays come after a bar, where shown). An excerpt weighted towards active compounds, which were near 4.2% of everything screened.

Cc1cccc(C)c1OCc1cc(C(=O)N2CCC(C3CCCCC3)C2)no1 (configuration not stated)	esBAF inh 55.8, DAX1 StAR inh 4.7 | esBAF Ring1 qPCR inactive | esBAF Fgf4 qPCR inactive | esBAF Bmi1 qPCR inactive | A549 cytotox inactive | HepG2 cytotox SP inactive | HEK293 cytotox SP inactive | DAX1 inh confirm 5.0 | SF1 mutant ctr 4.0
O=C(Nc1cccc(NC(=O)c2ccc(-c3ccc(Br)cc3)o2)c1)c1ccccc1	none (no result: esBAF inh, Wnt act)
COc1ccccc1CCC(=O)Nc1nc2ccccc2[nH]1	esBAF inh 60.9, Wnt act 30.9 | esBAF Ring1 qPCR inactive | esBAF Fgf4 qPCR 0.379 | esBAF Bmi1 qPCR 6.92 | A549 cytotox inactive | HepG2 cytotox SP inactive | HEK293 cytotox SP inactive
O=C(Nc1ccc(Cl)cc1)N[C@@H]1CC[C@@H](CCn2cc(-c3ccccc3F)nn2)O[C@@H]1CO	none (no result: ssDAF12 agonist, Wnt act, hcDAF-12 act, hgDAF12 agonist, DAX1 StAR inh)
ClCCn1cnc2c(SCc3ccccc3)ncnc21	esBAF inh 58.8, DAX1 StAR inh 7.5 | esBAF Ring1 qPCR inactive | esBAF Fgf4 qPCR inconclusive | esBAF Bmi1 qPCR inactive | A549 cytotox inactive | HepG2 cytotox SP inactive | HEK293 cytotox SP -52.8 | DAX1 inh confirm inactive | SF1 mutant ctr inactive
Nc1cc(OCc2ccccc2)ccc1OCc1ccccc1	esBAF inh 82.7, DAX1 StAR inh 4.7 | esBAF Ring1 qPCR inactive | esBAF Fgf4 qPCR inconclusive | esBAF Bmi1 qPCR inactive | A549 cytotox inactive | HepG2 cytotox SP inactive | HEK293 cytotox SP inactive | DAX1 inh confirm 3.6 | SF1 mutant ctr 4.5
CCN(CC)S(=O)(=O)c1cccc(-c2cn3cc(C)ccc3n2)c1	esBAF inh 64.8 (no result: Wnt act) | esBAF Ring1 qPCR inactive | esBAF Fgf4 qPCR 0.774 | esBAF Bmi1 qPCR inactive | A549 cytotox inactive | HepG2 cytotox SP inactive | HEK293 cytotox SP inactive
O=C(Nc1cccc(-c2cnc3ccccc3n2)c1)c1ccccc1	none (no result: esBAF inh, Wnt act)
C[C@H](CO)N1C[C@H](C)[C@@H](CN(C)S(=O)(=O)c2cn(C)cn2)OCc2ccccc2-c2c(n(C)c3ccccc23)C1=O	none (no result: ssDAF12 agonist, Wnt act, hcDAF-12 act, hgDAF12 agonist, DAX1 StAR inh)
CSCCC(NS(=O)(=O)c1ccc(C)cc1)C(=O)Nc1ccc(C)cn1 (configuration not stated)	none (no result: esBAF inh)
COc1ccccc1C#Cc1ccc2c(c1)[C@H]1[C@H](CCN1C(=O)c1ccncc1)[C@H](CO)N2	none (no result: ssDAF12 agonist, Wnt act, hcDAF-12 act, hgDAF12 agonist, DAX1 StAR inh)
Cc1cccc(-c2noc(Cc3ccc(Cl)cc3)n2)c1	esBAF inh 87.3 | esBAF Ring1 qPCR inactive | esBAF Fgf4 qPCR inconclusive | esBAF Bmi1 qPCR inactive | A549 cytotox inactive | HepG2 cytotox SP inactive | HEK293 cytotox SP inactive
CC(=O)Nc1ccc2nc(SCC(=O)Nc3ccc(N4CCOCC4)c(Cl)c3)sc2c1	esBAF inh 47.9, Wnt act inconclusive | esBAF Ring1 qPCR inactive | esBAF Fgf4 qPCR inactive | esBAF Bmi1 qPCR inactive | A549 cytotox inactive | HepG2 cytotox SP inactive | HEK293 cytotox SP inactive
CC(=O)NCCC(=O)Nc1nc(-c2c[nH]c3ccccc23)cs1	none
COCC(=O)N(C[C@@H]1[C@@H](c2ccccc2)[C@H](CO)N1C(=O)NC(C)C)C(C)C	none (no result: ssDAF12 agonist, Wnt act, hcDAF-12 act, hgDAF12 agonist, DAX1 StAR inh)
O=C1N=C(N2CCCCC2)S/C1=C\c1ccccc1F	esBAF inh 57.2 | esBAF Ring1 qPCR inactive | esBAF Fgf4 qPCR inconclusive | esBAF Bmi1 qPCR inactive | A549 cytotox inactive | HepG2 cytotox SP inactive | HEK293 cytotox SP inactive
O=C(Nc1ccc(F)cc1F)NC1CCCCCCC1	esBAF inh 63.1 | esBAF Ring1 qPCR inactive | esBAF Fgf4 qPCR inactive | esBAF Bmi1 qPCR inactive | A549 cytotox inactive | HepG2 cytotox SP -50.9 | HEK293 cytotox SP inactive
C[C@H]1CN([C@@H](C)CO)C(=O)Cc2cc(NC(=O)Nc3ccc(F)cc3)ccc2O[C@H]1CN(C)C(=O)Nc1ccccc1	none (no result: ssDAF12 agonist, Wnt act, hcDAF-12 act, hgDAF12 agonist, DAX1 StAR inh)
C[C@@H]1CCCCO[C@@H](CN(C)CC2CCCCC2)[C@@H](C)CN([C@@H](C)CO)C(=O)c2cc(NS(=O)(=O)c3cccs3)ccc2O1	none (no result: ssDAF12 agonist, Wnt act, hcDAF-12 act, hgDAF12 agonist, DAX1 StAR inh)
Clc1ccccc1C1CC(c2ccccc2)=Nc2ccccc2N1 (configuration not stated)	none (no result: esBAF inh)
COc1ccc(Cc2nc(-c3cccc(C)c3)no2)cc1	esBAF inh 57.5 | esBAF Ring1 qPCR inactive | esBAF Fgf4 qPCR inactive | esBAF Bmi1 qPCR inactive | A549 cytotox inactive | HepG2 cytotox SP inactive | HEK293 cytotox SP inactive
O=C(C[C@H]1CC[C@H]2[C@@H](COC[C@@H](O)CN2C(=O)Nc2ccc(F)cc2)O1)NC1Cc2ccccc2C1	none (no result: ssDAF12 agonist, Wnt act, hcDAF-12 act, hgDAF12 agonist, DAX1 StAR inh)
O=C(COc1ccc(/C=N/NC(=O)c2cc3ccccc3o2)cc1Br)Nc1ccccc1	esBAF inh inconclusive (no result: Wnt act) | esBAF Ring1 qPCR inactive | esBAF Fgf4 qPCR inconclusive | esBAF Bmi1 qPCR inactive | A549 cytotox -121.3 | HepG2 cytotox SP -75.3 | HEK293 cytotox SP -121.0
COc1ccc(-n2nc(C(=O)NCC(=O)N3CCN(c4ccccc4F)CC3)c3ccccc3c2=O)cc1	none | esBAF Ring1 qPCR inactive | esBAF Fgf4 qPCR inconclusive | esBAF Bmi1 qPCR inactive | A549 cytotox inactive | HepG2 cytotox SP -65.7 | HEK293 cytotox SP inactive
C/C(=N/NC(=O)c1ccc(C(C)(C)C)cc1)c1cccnc1	none
COc1ccc(CN(C)C[C@@H]2OCCCC[C@@H](C)Oc3ccc(NC(=O)c4ccccc4)cc3C(=O)N([C@H](C)CO)C[C@H]2C)cc1	none (no result: ssDAF12 agonist, Wnt act, hcDAF-12 act, hgDAF12 agonist, DAX1 StAR inh)
Cc1cc(Cl)ccc1OCc1nnc(-c2ccccc2C)o1	esBAF inh 98.9, Wnt act 40.6 | esBAF Ring1 qPCR inactive | esBAF Fgf4 qPCR inactive | esBAF Bmi1 qPCR inactive | A549 cytotox inactive | HepG2 cytotox SP inactive | HEK293 cytotox SP inactive
C[C@@H]1CN([C@H](C)CO)C(=O)c2cccc(NC(=O)c3ccncc3)c2O[C@@H]1CN(C)S(=O)(=O)c1cccs1	none (no result: ssDAF12 agonist, Wnt act, hcDAF-12 act, hgDAF12 agonist, DAX1 StAR inh)
COC(=O)c1sc(Nc2ccccc2)nc1C	esBAF inh 65.5 | esBAF Ring1 qPCR inactive | esBAF Fgf4 qPCR inactive | esBAF Bmi1 qPCR inactive | A549 cytotox inactive | HepG2 cytotox SP inactive | HEK293 cytotox SP inactive
N/C(=N\OC(=O)C1CCCCC1)c1ccc(Cl)cc1	esBAF inh 65.3 | esBAF Ring1 qPCR inactive | esBAF Fgf4 qPCR inactive | esBAF Bmi1 qPCR inactive | A549 cytotox inactive | HepG2 cytotox SP inactive | HEK293 cytotox SP inactive
